According to publication PMC4552634, “A New Set of Chemical Starting Points with Plasmodium falciparum Transmission-Blocking Potential for Antimalarial Drug Discovery” (PLoS ONE, 2015):
Hit rate of the full screen: of about 13,000 compounds, about 3,200 (25%) showed an effect of 50% or more. The list shows a part of the results.

test system: P. falciparum stage V gametocytes; design: BacTiter-Glo ATP luminescence viability of purified stage V gametocytes in 384-well plates, per cent inhibition versus DMSO; settings: 48 h, 5 µM; inhibitor

Row | SMILES | % Inhibition [%]
1 | COc1cc(C(=O)NC2CCC(CN3CCC(c4c[nH]c5ccccc45)CC3)CC2)cc(Cl)n1 (stereo not drawn) [TCMDC-139937] | 89.84
2 | CCC(CC)CN1C(=O)C(c2ccccc2)(c2ccccc2)N=C1N [TCMDC-136491] | 13.18
3 | Cc1noc(-c2ccc3c(c2)CCN(CCC2CCC(NC(=O)c4cc5ccccc5[nH]4)CC2)CC3)n1 (stereo not drawn) [TCMDC-139876] | -74.07
4 | O=C(NC1CCN(Cc2ccc3c(c2)OCCO3)CC1)c1ccc(-c2cccc(C(F)(F)F)c2)s1 [TCMDC-134337] | 32.78
5 | CC1CN=C(c2ccc(NC(=O)Nc3ccc(C4=NCC(C)N4)cc3)cc2)N1 (stereo not drawn) [TCMDC-137210] | -10.63
6 | O=C(Cc1ccccc1)NC(c1ccccc1)c1ccc2cccnc2c1O (stereo not drawn) [TCMDC-124383] | 92.16
7 | COc1ccc(CN2CCN(CCOC(c3ccc(F)cc3)c3ccc(F)cc3)CC2)c(O)c1 [TCMDC-135694] | 24.37
8 | Oc1cccc(C2CCCN(Cc3cccc4cc[nH]c34)C2)c1 (stereo not drawn) [TCMDC-134419] | -7.919
9 | CC(C)(CNCc1ccc(C(F)(F)F)cc1)c1nc(-c2ccc(Cl)c(O)c2)c(-c2ccnc(N)n2)[nH]1 [TCMDC-141162] | 38.42
10 | CN1CCCC1CCNc1ncc2c(-c3ccc(NC(=O)Nc4cc(C(F)(F)F)ccc4F)cc3)nn(C)c2n1 (stereo not drawn) [TCMDC-141584] | 59.4
11 | CN(C)CCCOc1ccc(CN2CC[C@H](NC(=O)c3ccc(Cl)c(Cl)c3)C2)c2ccccc12 [TCMDC-140267] | 76.67
12 | Clc1cc2c(Nc3ccc(Oc4ccccc4)cc3)ccnc2cc1-c1ccc(CNCCN2CCOCC2)o1 [TCMDC-138464] | 21.03
13 | CN1CCN(CCCNCc2ccccc2-c2cccc(CNCc3ccc4c(c3)OCO4)c2)CC1 [TCMDC-140476] | 103.3
14 | O=C(C1CC1c1ccccc1)N(Cc1ccc(-c2ccc(CNCCc3ccccc3)cc2)cc1)C1CCNCC1 (stereo not drawn) [TCMDC-141443] | 108.5
15 | Cc1cccc2[nH]c(-c3ccc(-c4ccc(NC(=O)Nc5cccc(C#N)c5)cc4)cc3)nc12 [TCMDC-133196] | -20.21
16 | CC(C)CNc1nc(N)nc2ccc3c(ccn3CC(C)C)c12 [TCMDC-137731] | 87.39
17 | CCOC(=O)Cn1ccc2c(NCc3ccccc3)nc(C)nc21 [TCMDC-137249] | 9.107
18 | O=c1cc(NCCCNCc2sc(Br)c(Br)c2Br)[nH]c2ccccc12 [TCMDC-139647] | -5.668
19 | Nc1ncc(-c2ccsc2)c2ccc(-c3cnc[nH]3)cc12 [TCMDC-135369] | -1.546
20 | COc1ccc(-c2ccc(NC(=O)c3cccc(Cl)c3)cc2)cc1CNC(C)C [TCMDC-132524] | 39.19

Row | SMILES | % Inhibition [%]
21 | COc1cccc(O)c1CNCC(O)c1cccc(C(F)(F)F)c1 (stereo not drawn) [TCMDC-140396] | -36.87
22 | NCc1cccc(-c2ccc(CNC3CCN(Cc4ccccc4)CC3)cc2)c1 [TCMDC-140486] | 46.75
23 | COc1ccccc1C1CCN(Cc2csc(NC(=O)c3ccc(-c4ccc(C(F)(F)F)cc4)cc3)n2)CC1 [TCMDC-138781] | -44.16
24 | O=C(O)C(F)(F)F.O=C(O)CCc1ccc(-c2c[nH]c3ncc(-c4ccc5ncccc5c4)cc23)cc1 [TCMDC-136336] | 14.57
25 | CCOc1ccc(C2CCN(CCN3CCC(NC(=O)c4ccc(-c5ccc(C(F)(F)F)cc5)cc4)CC3)CC2)c(OCC2CC2)c1 [TCMDC-138832] | -29.12
26 | COc1ccc(-c2ccc(CNCc3ccc(F)cc3)cc2)cc1S(=O)(=O)NCCN1CCCC1 [TCMDC-132282] | 111.7
27 | O=C(/C=C/c1ccc(Cl)c(Cl)c1)N(Cc1ccccc1)C1CCC(CN2CCC(c3c[nH]c4ccccc34)CC2)CC1 (stereo not drawn) [TCMDC-140359] | 26.1
28 | N#Cc1ccc(N2CCN(Cc3cccc(-c4ccc(-c5nc6ccccc6[nH]5)cc4)c3)CC2)nc1.O=C(O)C(F)(F)F [TCMDC-133937] | 5.421
29 | Cn1nc(-c2ccc(Cl)cc2)c2cc(C(=O)NCCN3CCOCC3)sc21 [TCMDC-124416] | 0.2691
30 | COc1ccc2ncc(F)c(CCN3C4CCC3CC(NCc3cc5c(cn3)OCS5)C4)c2n1 (stereo not drawn) [TCMDC-135637] | 24.95
31 | CCCN(CCCCCCN(CCC)CCc1ccc(O)c(O)c1)CCc1ccc(O)cc1 [TCMDC-131259] | -3.325
32 | CCCc1cc(NC2CCN(C)CC2)nc(Nc2ccc(C)cc2)n1 [TCMDC-134003] | 32.47
33 | CC(C)CNC(=O)c1cncc(-c2ccc(CNC3Cc4ccccc4C3)cc2)c1 [TCMDC-134241] | -1.576
34 | CCN(CCCN1CCCCC1)c1cc(C)nc(Nc2ccc(C)c(C)c2)n1 [TCMDC-132440] | 22.96
35 | CC[C@H](C)CNC(=O)c1ccnc(-c2ccc(CNC3Cc4ccccc4C3)cc2)c1 [TCMDC-134253] | 2.834
36 | CC1(C)CN(CCC2CCC(NC(=O)/C=C/c3ccccc3F)CC2)Cc2ccc(C#N)cc21 (stereo not drawn) [TCMDC-139501] | 15.62
37 | Cc1cc(-c2cccc(CNC3CCN(C)CC3)c2)ccc1S(=O)(=O)NCCN1CCCC1 [TCMDC-132383] | 87.02
38 | CCN(CC)S(=O)(=O)c1ccc(CCOCCCCCNCC(O)c2cc(Cl)c(N)c(Cl)c2)s1 (stereo not drawn) [TCMDC-132091] | 31.84
39 | Cn1nc(-c2cccc(CN[C@@H]3CCc4ccc(O)cc43)c2)c2cnc(NCCCN3CCCC3)nc21 [TCMDC-135035] | 59.7
